Laboratory results reported in PubChem BioAssay (NCI).
Values joined by “and” are separate entries in the source; they are usually repeats but may differ in a detail not shown here. Identical values can stand only once. The panel holds about 83,000 compounds, 20% with a hit somewhere; the sample as a whole holds those more often.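 48-hour exposure, single concentration, 96-well plates; percent growth endpoint where 0 means no net growth. Active: below 10.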 Active and inactive are the calls of the source.

What was measured:
Test in all cases: NCI-60 one-dose screen, 48 h (100 = growth as untreated, 0 = no growth, -100 = all killed)
Details in all cases: 10 µM unless noted
NCI-H23 lung = test system: NCI-H23 lung
NCI-H226 lung = test system: NCI-H226 lung
NCI-H322M lung = test system: NCI-H322M lung
HOP-62 NSCLC = test system: HOP-62 NSCLC
NCI-H460 lung = test system: NCI-H460 lung
HOP-92 NSCLC = test system: HOP-92 NSCLC
NCI-H522 lung = test system: NCI-H522 lung
A549/ATCC NSCLC = test system: A549/ATCC NSCLC
786-0 renal = test system: 786-0 renal
COLO 205 colon = test system: COLO 205 colon

SMILES	growth (NCI-H23 lung)	growth (NCI-H226 lung)	growth (NCI-H322M lung)	growth (HOP-62 NSCLC)	growth (NCI-H460 lung)	growth (HOP-92 NSCLC)	growth (NCI-H522 lung)	growth (A549/ATCC NSCLC)	growth (786-0 renal)	growth (COLO 205 colon)
O=C(Nc1cccc(-n2ccc3c(NC(=O)c4ccccc4)nccc32)c1)c1ccc(Cl)c(C(F)(F)F)c1	-9.83% (active) and 72.4% (inactive)	34.5% (inactive) and 75.3% (inactive)	22.6% (inactive) and 79.3% (inactive)	-50.5% (active) and 67.7% (inactive)	-51.4% (active) and 12.8% (inactive)	-13.5% (active)	82.8% (inactive)	36.8% (inactive)	-74.9% (active) and 48% (inactive)	-49.7% (active) and 55.7% (inactive)
O=C(Oc1cccc(OC(=O)c2ccccc2)c1)c1ccccc1	94.6% (inactive) and 106% (inactive)	102% (inactive) and 100% (inactive)	101% (inactive) and 97.8% (inactive)	90.5% (inactive) and 90% (inactive)	107% (inactive) and 94.2% (inactive)	73.7% (inactive) and 88.5% (inactive)	108% (inactive)	57.7% (inactive) and 98.9% (inactive)	90% (inactive) and 95.8% (inactive)	101% (inactive) and 104% (inactive)
C=C1C(=O)O[C@H]2[C@H]1CC/C(COC(=O)NC1CCC(O)CC1)=C\CC[C@@]1(C)O[C@@H]21 (stereo not given in full)	58.3% (inactive) and 50.6% (inactive)	85.5% (inactive) and 95% (inactive)	105% (inactive) and 98.6% (inactive)	97% (inactive) and 97.4% (inactive)	100% (inactive) and 96.7% (inactive)	71.6% (inactive) and 54.6% (inactive)	-2.94% (active) and -11.8% (active)	91.7% (inactive) and 87.8% (inactive)	103% (inactive) and 99.6% (inactive)	44.9% (inactive) and 41.7% (inactive)
CN(C)c1ccc2nc3ccc(=[N+](C)C)cc-3sc2c1	12.5% (inactive) and 8.52% (active) and 28% (inactive)	52.2% (inactive) and 66.6% (inactive) and 68.8% (inactive)	24.8% (inactive) and 11.7% (inactive) and 30.7% (inactive)	58.7% (inactive) and 24.6% (inactive) and 46.6% (inactive)	17.1% (inactive) and 13.5% (inactive) and 32.9% (inactive)	63.3% (inactive) and 43.9% (inactive) and 76.6% (inactive)	6.69% (active) and 34.6% (inactive) and 37.6% (inactive)	3.7% (active) and 3.9% (active) and 14.7% (inactive)	40.9% (inactive) and 45.6% (inactive) and 54.6% (inactive)	11.2% (inactive) and -3.25% (active) and -16.6% (active)
COc1ccc2nc(Cl)cc(C)c2c1	101% (inactive) and 107% (inactive)	96.5% (inactive) and 104% (inactive)	91.3% (inactive) and 98.1% (inactive)	104% (inactive) and 65% (inactive)	100% (inactive) and 111% (inactive)	104% (inactive) and -11.5% (active)	97.5% (inactive) and 112% (inactive)	96.5% (inactive) and 109% (inactive)	97.2% (inactive) and 79.2% (inactive)	104% (inactive) and 131% (inactive)
Nc1nc2ncc(CNc3ccc(C(=O)N[C@@H](CCc4nn[nH]n4)C(=O)O)cc3)nc2c(=O)[nH]1	95.7% (inactive) and 95.5% (inactive)	98.7% (inactive) and 93.8% (inactive)	103% (inactive) and 102% (inactive)	103% (inactive) and 92.1% (inactive)	100% (inactive) and 101% (inactive)	93.4% (inactive) and 78.5% (inactive)	101% (inactive) and 84.6% (inactive)	106% (inactive) and 95.3% (inactive)	106% (inactive) and 109% (inactive)	107% (inactive) and 110% (inactive)
CCN(CC)CCNc1cc(-c2cccc(OC(F)(F)F)c2)nc2ccc(N3CCCC3)cc12	65.9% (inactive) and -7.71% (active) and 34.2% (inactive)	74.3% (inactive) and 47.8% (inactive) and 63.7% (inactive)	29.2% (inactive) and 18.9% (inactive) and 58.3% (inactive)	51.6% (inactive) and 3.4% (active) and 34.8% (inactive)	27.2% (inactive) and 0.777% (active) and 11.8% (inactive)	-83.3% (active) and -7.78% (active) and 20.8% (inactive)	60.8% (inactive) and -30.5% (active) and 23% (inactive)	55% (inactive) and 3.66% (active) and 29.9% (inactive)	-59.9% (active) and 1.27% (active) and 21.2% (inactive)	32.5% (inactive) and -76.5% (active) and -46.9% (active)
Cc1cccc(/C=C\C(=O)c2ccc(Cl)cc2)c1	93.9% (inactive) and 102% (inactive)	112% (inactive) and 100% (inactive)	103% (inactive) and 92.6% (inactive)	109% (inactive) and 113% (inactive)	110% (inactive) and 102% (inactive)	82.3% (inactive)	94.2% (inactive)	88.8% (inactive) and 85.8% (inactive)	82% (inactive) and 74.2% (inactive)	121% (inactive) and 111% (inactive)
Nc1cc2c(cc1N)-c1ccccc1C2	93.1% (inactive) and 88.3% (inactive)	84.3% (inactive) and 88.4% (inactive)	85.4% (inactive) and 95% (inactive)	96.6% (inactive) and 104% (inactive)	103% (inactive) and 101% (inactive)	84.3% (inactive)	15.9% (inactive) and 52.2% (inactive)	90.9% (inactive) and 90.4% (inactive)	89.3% (inactive) and 99.6% (inactive)	94.8% (inactive) and 93.1% (inactive)
c1ccc2c(CC3=NCCN3)cccc2c1	96.3% (inactive) and 98.5% (inactive)	91.4% (inactive) and 100% (inactive)	98.1% (inactive) and 115% (inactive)	112% (inactive) and 98.8% (inactive)	108% (inactive) and 105% (inactive)	82.3% (inactive) and 87.7% (inactive)	103% (inactive) and 90% (inactive)	97.6% (inactive) and 93.8% (inactive)	98.3% (inactive) and 99.9% (inactive)	113% (inactive) and 112% (inactive)
COC(=O)c1nc(N)nc(C(=O)OC)c1C(=O)c1ccc(OC)cc1	98.5% (inactive) and 58% (inactive)	101% (inactive) and 74.8% (inactive)	105% (inactive) and 88.1% (inactive)	115% (inactive) and 62.3% (inactive)	121% (inactive) and 55% (inactive)	106% (inactive) and 63.4% (inactive)	100% (inactive) and 55.7% (inactive)	102% (inactive) and 53.6% (inactive)	124% (inactive) and 72.4% (inactive)	109% (inactive) and 75.8% (inactive)
CC(C)CNC(=O)c1ccccc1C(=O)NC1(C(=O)NCC(C)C)CCCC1	100% (inactive) and 108% (inactive)	99% (inactive) and 103% (inactive)	112% (inactive) and 106% (inactive)	102% (inactive) and 95.6% (inactive)	108% (inactive) and 113% (inactive)	117% (inactive)	95.9% (inactive)	95.7% (inactive) and 107% (inactive)	107% (inactive) and 99% (inactive)	102% (inactive) and 121% (inactive)
CCOC(=O)Nc1ccc2c(c1)/C(=N\NC(N)=S)c1ccccc1-2	44.3% (inactive) and 62.6% (inactive)	76% (inactive) and 81.1% (inactive)	83.8% (inactive) and 94.9% (inactive)	74.7% (inactive) and 77.6% (inactive)	52% (inactive) and 58.4% (inactive)	71.1% (inactive)	76.9% (inactive)	60% (inactive) and 57.6% (inactive)	28% (inactive) and 53.7% (inactive)	63.3% (inactive) and 88.3% (inactive)
O=C(Nc1ccc([N+](=O)[O-])cc1Cl)c1cc(Cl)ccc1O	-37.1% (active) and -43.6% (active)	-11.4% (active) and -4.59% (active)	-0.032% (active) and -21.1% (active)	4.95% (active) and 9.98% (active)	0.171% (active) and -3.23% (active)	-24.7% (active) and -11.7% (active)	-34.6% (active) and -12.1% (active)	2.95% (active) and 18.5% (inactive)	-34.7% (active) and -36.2% (active)	-65.9% (active) and -43.8% (active)
